High-throughput results deposited in PubChem BioAssay by several laboratories.
The list is not random: actives were taken first. Their share in the collection is about 1.6%.
PPC-1+TRAIL kill – compounds killing PPC-1 cancer cells with TRAIL present (potentiator screen, no TRAIL-free arm) | PPC-1 cells + TRAIL, ATPLite viability luminescence | cell killing (% activity), % at 4 µM or 5 µM | 220,000 tested, 0.41% active | AID 1443;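 active means cell killing above 50% in the first pass at 4 µM, then a duplicate retest at 5 µM averaging 50% or more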;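 further: plate controls were cells with TRAIL plus DMSO for no effect and medium-only wells lacking cells for full effect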
STAT1 inh – STAT1 signaling inhibition. AID 920. inhibition, % at 5.5 µM. NIH 3T3 STAT1-luciferase reporter, IFN-gamma, luminescence. 200,000 tested, 0.35% active;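 active means inhibition above a set limit, the mean inhibition across all tested compounds plus 3 SD, cut at about 34% in these data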;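 further: 0% = IFN-gamma with DMSO and 100% = IFN-gamma with 300 µM nifuroxazide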
STAT3 blocker – reduces IL-6 driven STAT3 reporter signal. inhibition, % at 5.5 µM. U3A cells, IL-6 STAT3-luciferase reporter, luminescence; host cell line lacks STAT1. 190,000 tested, 0.89% active;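 active means inhibition above the mean inhibition across all screened compounds plus 3 SD, cut at about 44% in these data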;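 further: 0% = DMSO only wells and 100% = 100 µM nifuroxazide control wells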
Platelet DG rel – modulates dense granule release in human platelets; human platelet-rich plasma, SFLLRN dense granule ATP release, luminescence; inhibition, %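 (compounds screened at 7.5 µM in platelet-rich plasma)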; 300,000 tested, 0.22% active;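 active means mean replicate score, as percent of positive control, at or above 50; inconclusive means mean below 50 but at least one replicate at or above 50; inactive means mean and every replicate below 50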
TRAIL sens C8 – sensitizes caspase-8 expressing cells to TRAIL | inhibition (viability loss, TRAIL sensitization), % at 10 µM | NB7+C8 cells + TRAIL, ATPlite viability luminescence | 360,000 tested, 1% active | AID 624354;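 active means compounds causing at least 50% loss of cell viability in the single-dose screen, relative to plate controls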
* marks the source's active call; other numbers are inactive results; ? = inconclusive; / = no result given.

SMILES | PPC-1+TRAIL kill | STAT1 inh | STAT3 blocker | Platelet DG rel | TRAIL sens C8
O=c1cc(C(Cl)(Cl)Cl)oc2c1ccc1ccccc12 | 17 | 22 | 4 | 8 | 90*
CC(C)c1cccc(-c2csc(C(C)(O)c3cccc(F)c3)n2)c1 (centres undefined) | / | / | / | / | -8
C(=N\Nc1nc2ccccc2[nH]1)/c1ccncc1 | 33 | -30 | -3 | 8 | 9
Cc1ccc(N/C=C/C(=O)c2ccc(C)cc2)cc1 | 24 | -48 | 28 | -3 | 32
COc1cccc2c1C(=O)c1c(O)c3c(c(O)c1C2=O)CC(O)(C(=O)CO)CC3OC1CC(N(C)C)C(O)C(C)O1 (centres undefined) | / | / | / | / | 49
COc1ccc(OC)c(NC(=O)CS(=O)(=O)Cc2nc(-c3ccccc3C)oc2C)c1 | 5 | 1 | 1 | 51* | -17
COCCCN1C(=O)C(CC(=O)NCC2CCCCC2)CC(C(=O)N2CCOCC2)=C1C (centres undefined) | / | / | / | / | -2
O=S(=O)(c1ccc(Br)cc1)N1CCN(c2ccc3nnc(-c4ccccc4)n3n2)CC1 | -7 | -1 | -69 | -9 | 51*
CC(C)CC(=O)/C(=C\c1ccc(Cl)cc1Cl)n1cncn1 | 9 | 9 | 19 | 10 | 64*
O=C(NCCc1ccc(Cl)cc1)c1ccc(S(=O)(=O)N2CCCC2)cc1 | / | / | / | -3 | -17
NNC(=O)c1cccc(COc2ccc3c(c2)CCC3)c1 | 41 | 60* | 95* | 18 | 46
Nc1c2c(nc3sc4c(c13)CCCCC4)CCCCC2 | 4 | -51 | -4 | -3 | 65*
COc1cccc(NC(=O)CSc2nc(O)c(C)c(=O)n2-c2ccc(C)cc2)c1 | / | / | / | -5 | 2
Cc1ccc(-c2nc3ccccc3[nH]2)s1 | 47 | -25 | 27 | 59* | 56*
COc1ccc(NC(=O)c2cc(-c3cc(Cl)ccc3C)n[nH]2)cn1 | / | / | / | / | 13
O=C(NC(=S)Nc1ccccc1)c1cccs1 | / | / | / | -20 | 1
COc1ccc(N2Cc3ccc(OC)c(OC)c3C2=O)cc1 | / | / | / | 1 | 51*
CC(=O)Nc1cc2nn(-c3ccccc3)nc2cc1Cl | -1 | -34 | 15 | 7 | 43
COc1cc2[nH]c3c(=O)n4c(nc3c2cc1OC)SCCC4 | 10 | 48* | 77* | -5 | 10
CCOC(=O)N1CCN(C(=O)c2cc(COc3ccc4ncccc4c3)on2)CC1 | 15 | 43* | 56* | 0 | 28
CCc1nc2c(OCc3ccc(C#N)cc3)cccn2c1N(C)C(=O)c1cccs1 | / | / | / | / | -2
CN(Cc1ccc2nsnc2c1)C(=O)C1CCC(=O)N(CCc2ccccc2)C1 (centres undefined) | / | / | / | / | -2
Cc1cc(Oc2ccccc2)nc(-c2ccccc2)n1 | 17 | -4 | 1 | -4 | -2
CC(C)Cn1c(/C=C/c2ccccc2)nc2ccccc21 | 4 | -40 | 4 | -7 | 46
O=c1c2ccccc2sc2nc(CCl)nn12 | / | / | / | / | 40
SMILES | PPC-1+TRAIL kill | STAT1 inh | STAT3 blocker | Platelet DG rel | TRAIL sens C8
CCCCn1c(N)c(N(CC(C)C)C(=O)CCN2C(=O)C3CC=CCC3C2=O)c(=O)[nH]c1=O (centres undefined) | / | / | / | / | 1
O=C1C=CC(=O)c2c(O)c(N3CCN(CCOCCO)CC3)c(Br)c(O)c21 | / | / | / | / | 90*
C=C1CC2(OC1=O)c1ccccc1CCc1ccccc12 | / | / | / | / | 91*
Cc1ccc2c(COC(=O)c3cnc(C)cn3)cc(=O)oc2c1 | 17 | / | / | / | /
CCOC(=O)C1=C[C@@H](C(C)(C)C)N(S(=O)(=O)c2ccc(C)cc2)[C@H]1c1ccc(Cl)c(Cl)c1 | / | / | / | / | 3
CS(=O)(=O)c1ncc(Cl)c(C(=O)Nc2ccc(N3CCOCC3)cc2)n1 | 8 | 8 | 18 | 3 | 73*
O=C(CSc1ccccn1)Nc1ccc(NC(=O)CSc2ccccn2)cc1 | 8 | 6 | 4 | -12 | -1
CC(=O)Nc1ccc(-c2ccnc3c2CC(C(=O)Nc2cccnc2)O3)cc1 (centres undefined) | / | / | / | / | 12
O=C(Nc1ccc2c(c1)OCCO2)C(=O)c1c[nH]c2ccccc12 | / | / | / | 19 | 82*
O=C1C(Nc2ccccc2)=C(N2CCCCC2)C(=O)c2ccccc21 | 30 | 11 | -28 | 3 | 36
CN(C)c1ccc(N/C=C/C(=O)c2ccccc2)cc1 | 18 | 45* | 84* | 88* | 67*
CSc1ccc(C(O)c2ncc(-c3ccccc3F)[nH]2)cc1 (centres undefined) | / | / | / | / | 5
Cc1nc(-c2ccc(NC(=O)c3ccco3)cc2)cs1 | / | / | / | 6 | 94*
CCOC(=O)[C@]12CCC=C1N(Cc1cccc3ccccc13)C(=O)[C@H](CC(=O)N1CCCC1)C2 | / | / | / | / | 1
O=C1C=CC(=O)c2c(O)c(N3CCN(CCO)CC3)c(Cl)c(O)c21 | / | / | / | / | 90*
